MARV entry inh – Marburg virus entry inhibition | Marburg virus pseudotyped entry inhibition, cell reporter | Potency, µM (titrated, usually from 37.8 µM), hits mostly inhibitors | actives 1.8% (n = 300,000) | AID 540276; calls by dose curve; tested in HEK293 cells
HCMV antiviral – inhibitors of human cytomegalovirus | HFF cells, HCMV-luciferase reporter, 72 h; stronger effect = lower value | AID 1259415 | activity change, negative = inhibition, % at 57.5 µM | actives 4.5% (n = 410,000); in the data active = activity change below about -60%; inconclusive = no clear call, values can overlap the other calls; inactive = above about -39%
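Steps: HFFs plated, 16 h 37C; compounds added; HCMV-luciferase added to MOI 1 PFU/cell; 72 h 37C; OneGlo reagent, 5 min room temperature; luminescence read, normalized to controls.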
LASV entry inh – Lassa virus entry inhibition; Lassa virus pseudotype entry inhibition, cell reporter; Potency, µM (doses to about 37.9 µM), hits mostly inhibitors; actives 1.2% (n = 300,000); AID 540256; calls by dose curve; tested in HEK293 cells; also: nearly all actives have a fitted effect of over 50% in size
FMDV inh – foot and mouth disease virus antiviral activity | actives 1.2% (n = 410,000) | FMDV antiviral cell-based qHTS | Potency, µM (top dose mostly 57.9 µM), most hits filed as inhibitors; calls by dose curve; tested in HEK293T cells; also: read-out not given here; nearly all actives have a fitted effect of over 45% in size
VACV Venus inh – inhibitors of vaccinia virus (Venus reporter); actives 0.46% (n = 330,000); Vaccinia virus Venus reporter expression, fluorescence; AID 720580; Potency, µM (doses to about 36.5 µM), most hits filed as inhibitors; calls by dose curve; tested in A549 cells; also: nearly all actives have a fitted effect of over 30% in size
Vaccinia mCherry – vaccinia inhibition (mCherry reporter); Potency, µM (series often up to 36.5 µM), actives largely listed as inhibitors; Vaccinia virus mCherry reporter infection, fluorescence; actives 0.63% (n = 310,000); calls by dose curve; tested in A549 cells; also: nearly all actives have a fitted effect of over 35% in size
Hits are given with their value; [ ] = dose if it differs, or a comment. Compounds with a hit are over-represented: about 6.5% of the library has one in this group of screens.

Screening O=c1ccn([C@@H]2O[C@H](COS(=O)(=O)O)[C@@H](O)[C@H]2O)c(=O)[nH]1 returned HCMV antiviral -61.8, FMDV inh inactive, VACV Venus inh inactive and Vaccinia mCherry inactive.
CCOC(=O)N/N=C1\C[C@@H](O)[C@@H](O)[C@@H]2[C@@H]3C(=O)N(Cc4ccc5c(c4)OCO5)C(=O)[C@@H]3CC[C@H]12 was read as MARV entry inh inactive.
`COc1ccc(NC(=O)c2cc(-c3ccncc3)nc3ccccc23)c(OC)c1` gave MARV entry inh 5.6µM, HCMV antiviral inactive, LASV entry inh inconclusive, FMDV inh inactive, VACV Venus inh inactive and Vaccinia mCherry inactive.
O=C1[C@H]2[C@H]3[C@H](O)[C@H](O)C/C(=N\OC[C@@H](O)COCc4ccco4)[C@H]3CC[C@H]2C(=O)N1C[C@@H]1CCCO1 was read as MARV entry inh inactive.
For Cc1cccc(NC(=O)CNC(=O)C23CC4CC(CC(Cl)(C4)C2)C3)n1 the results were MARV entry inh inactive, HCMV antiviral inactive, LASV entry inh inactive, FMDV inh inactive, VACV Venus inh inactive and Vaccinia mCherry inactive.
For O=C(Nc1ccccc1F)c1ccc(C(=O)c2ccccc2)cc1 the results were MARV entry inh inconclusive, HCMV antiviral -72, LASV entry inh inactive, FMDV inh inactive, VACV Venus inh inactive and Vaccinia mCherry inactive.
Screening COCCNC(=O)c1cnn(-c2cccc(C)c2)c1-n1cccc1 returned HCMV antiviral active, LASV entry inh inactive, FMDV inh inactive, VACV Venus inh inactive and Vaccinia mCherry inactive.
`[O-][N+]12CCCc3cccc(c31)CCC2` gave VACV Venus inh inactive and Vaccinia mCherry inactive.
Screening Cc1nc([N+](=O)[O-])cn1CC(=O)c1ccc2c(c1)OCCCO2 returned VACV Venus inh inactive and Vaccinia mCherry inactive.
Screening C=COC[C@H]1CN2[C@H](c3ccc(Br)cc3)[C@H](C)CC[C@H]2C(=O)O1 returned MARV entry inh inactive.
CCOC(=O)C1CCCN(S(=O)(=O)c2ccc(Cl)nc2)C1 (configuration not stated) was read as MARV entry inh inactive, HCMV antiviral inactive, LASV entry inh inactive, FMDV inh inactive, VACV Venus inh inconclusive and Vaccinia mCherry 14.1µM.
`O=C(Nc1ccc(Cl)c(-c2nc3ccccc3o2)c1)c1ccc(-c2cccc([N+](=O)[O-])c2)o1` gave MARV entry inh inactive, HCMV antiviral -103, LASV entry inh inactive, FMDV inh inactive, VACV Venus inh inactive and Vaccinia mCherry inactive.
Oc1ccc2c(c1)oc1cc(O)ccc12 was read as MARV entry inh inactive, HCMV antiviral inconclusive, LASV entry inh inconclusive, FMDV inh inactive, VACV Venus inh inconclusive and Vaccinia mCherry 10µM.
COC(=O)C1C[C@@]23C(=NN=C(SC)C2N(C)c2ccc(OC)cc23)N1C(C)=O (some centres not stated) was read as MARV entry inh inactive and LASV entry inh inconclusive.
`O=C(O)/C=C/c1cnn(-c2ccccc2)c1` gave MARV entry inh inconclusive, HCMV antiviral inactive, LASV entry inh 2.82µM, FMDV inh inactive, VACV Venus inh inactive and Vaccinia mCherry inactive.
CCC(C)C1NC(=O)C2CCCN2C(=O)C(CC(C)C)OC(=O)CCNC(=O)C(C)N(C)C(=O)C(C(C)C)N(C)C1=O (configuration not stated) was read as MARV entry inh 2µM, HCMV antiviral -86.8, LASV entry inh 3.16µM, FMDV inh inactive, VACV Venus inh inactive and Vaccinia mCherry inactive.
Screening Cc1c(/C=N/NC(=O)c2cccnc2)c2ccccn2c1C(=O)c1ccc(F)cc1 returned MARV entry inh inactive and LASV entry inh inactive.
Screening Cc1ccc(NC(=O)COc2ccccc2C(N)=O)cc1S(=O)(=O)N1CCCCCC1 returned HCMV antiviral -91 and FMDV inh 25µM.
`COc1ccc(NC(=O)C(C)(C)n2cc(NC(=O)c3ccc4ccccc4n3)cn2)cc1` gave HCMV antiviral inactive.
For COC(=O)c1sc2cccc(F)c2c1S(=O)(=O)Nc1cc(C)c(Cl)cc1OC the results were HCMV antiviral inactive, LASV entry inh inconclusive, FMDV inh inactive, VACV Venus inh inactive and Vaccinia mCherry inactive.

Compound activity from PubChem BioAssay.
